Screening results: PubChem BioAssay, National Center for Advancing Translational Sciences (NCATS)
A selection: hits, their analogues and other compounds. The true share with any hit is near 5.7%.
D3 ag – D3 dopamine receptor (human) agonism; max activation, %; D3R DiscoveRx beta-arrestin cells, luminescence, 90 min; 0.58% of 410,000 active; P35462; in the data active = max activation above about 30%; note: 0% is about no effect
Target sequence (P35462 whole entry, looked up): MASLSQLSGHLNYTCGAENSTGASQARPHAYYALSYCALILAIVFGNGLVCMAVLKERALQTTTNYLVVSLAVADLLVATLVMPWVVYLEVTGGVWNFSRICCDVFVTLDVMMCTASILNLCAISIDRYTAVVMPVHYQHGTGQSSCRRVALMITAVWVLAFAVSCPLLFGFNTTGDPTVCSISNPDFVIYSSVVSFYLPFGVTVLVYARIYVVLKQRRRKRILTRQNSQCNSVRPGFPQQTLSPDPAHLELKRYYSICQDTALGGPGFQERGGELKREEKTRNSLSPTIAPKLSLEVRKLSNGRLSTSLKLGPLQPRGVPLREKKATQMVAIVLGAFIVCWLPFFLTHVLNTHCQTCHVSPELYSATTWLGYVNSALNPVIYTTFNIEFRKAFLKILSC
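Cells at 1500/well, incubated overnight, then treated with pinned compounds (dopamine as control) for 90 min at 37 degrees C. DiscoveRx reagent added for 30 - 60 minutes at room temperature; luminescence read.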
GLP1R cytotox – cytotoxicity in counter-screen for GLP-1R inverse agonists | HEK293 cAMP-luciferase reporter cells, luminescence, 24 h | Potency, µM (top dose mostly 38.3 µM), without a hit: top-dose activity change, negative = inhibition, hits mostly inhibitors | 0.13% of 410,000 active;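 note: loss of luciferase light is scored as toxicity; potency is the fitted concentration of half-maximal effect; % is set by controls: 0 for no effect and ±100 for the full control effect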
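Compound-treated cells are incubated 24 hr at 37 deg C under 5% CO2 after a 12 hour attachment period, then luciferase detection reagent is added and luminescence is measured following 12 min at room temperature; lowered signal indicates toxicity.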
GLP-1R inv ag – inverse agonists of human GLP-1 receptor; P43220; HEK293 GLP-1R CRE-luciferase, luminescence, 24 h; GLP-1R form is constitutively active; Potency, µM (series often up to 38.3 µM), for inactives: at the top dose activity change, negative = inhibition, hits mostly inhibitors; 1.6% of 410,000 active; note: potency is the fitted concentration of half-maximal effect; % is set by controls: 0 for no effect and ±100 for the full control effect; nearly all actives have a fitted effect of over 55% in size
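HEK293 cells stably co-expressing constitutively active GLP-1R and a cAMP-responsive luciferase reporter were seeded in DMEM with 10% Nu serum, given compounds after 12 h, and incubated 24 h at 37 deg C. Luminescence was then read.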
D3 antag – blocks the human D3 dopamine receptor. P35462. D3R cells, DiscoveRx beta-arrestin luminescence, antagonist mode; stronger effect = lower value. max response, negative = inhibition, %. 2.5% of 360,000 active. AID 652054; in the data active = max response below about -50%; inconclusive = no clear call, values can overlap the other calls; note: % is set by controls: 0 for no effect and ±100 for the full control effect
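Cells expressing the human receptor were seeded at 1500 cells/well, incubated overnight at 37 degrees C in 5% CO2, then exposed to library compounds with dopamine controls for 90 minutes at 37 degrees C before luminescent detection.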
GLP1R ag – GLP-1 receptor (human) agonism. Potency, µM (titrated, usually from 45.6 µM), for inactives: at the top dose activation, hits mostly activators. HEK293 GLP-1R CRE-luciferase, luminescence, 4-6 h; cells express a hypersensitive GLP-1R form. P43220. 0.007% of 380,000 active; note: potency is the fitted concentration of half-maximal effect; % of control where 0% means no effect
ClpP mod – qHTS Assay for Activators of ClpP | Potency, µM (series often up to 57.5 µM), inactives show at the highest dose activity change, negative = active | 1.9% of 340,000 active | ATP-dependent Clp protease proteolytic subunit (Bacillus subtilis (strain 168)), P80244 | purified B. subtilis ClpP, FRET peptide cleavage, 20 min; active = well fitted falling curve with a large enough effect; inconclusive = small, poorly fitted or top-dose-only effect; inactive = no such curve, though single readings can be large or run the other way; note: potency is the fitted concentration of half-maximal effect; the source files actives as falling curves though it sought activators and does not explain the sign; nearly all actives have a fitted effect of over 65% in size
Target sequence (P80244 whole entry, looked up): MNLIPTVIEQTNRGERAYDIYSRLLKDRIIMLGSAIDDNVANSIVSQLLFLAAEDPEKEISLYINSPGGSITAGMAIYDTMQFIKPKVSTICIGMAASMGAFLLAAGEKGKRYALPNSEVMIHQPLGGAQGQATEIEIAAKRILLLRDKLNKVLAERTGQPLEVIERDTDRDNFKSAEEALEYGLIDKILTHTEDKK
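FRET quenching reversal measured ClpP activation: 10 microg/mL B. subtilis ClpP at pH 8 with the FRET-FV decapeptide, read at 430 nm after 320 nm excitation. The 20-min minus 0-min signal was scaled between DMSO/no-enzyme wells and ADEP (5.8 microM final).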
Numbers without * were called inactive; u = inconclusive; x = no result given. Unless noted, calls come from the whole dose curve; as a rule, active = well fitted curve in the direction sought with a large enough effect; inconclusive = small, poorly fitted or top-dose-only effect, or another doubt; inactive = no such curve, though single readings can be large; an effect the other way counts as inactive or inconclusive.

SMILES	D3 ag	GLP1R cytotox	GLP-1R inv ag	D3 antag	GLP1R ag	ClpP mod
CN1CCN(NC(=O)CN2C(=O)/C(=C/c3c(Cl)cccc3Cl)SC2=S)CC1	2	-23%	-18%	7	-12%	3%
O=c1/c(=C/c2ccco2)sc2n1CN(c1ccccc1)CN=2	-7	0%	0%	-17	2%	25µM*
Cc1cc2nnc(SC(C)C)n2c2ccccc12	3	0%	44%	0	30%	28µM*
Nc1ncc(S(=O)(=O)N2CCN(c3ccccc3)CC2)cn1	-16	4%	0%	x	x	-1%
COC(=O)c1ccccc1NC(=S)NC(=O)COc1ccc(C(C)C)cc1	-7	10%	3%	-13	2%	-6%
CCOc1ccc(Cl)cc1CNCCNCC(C)O (stereo not drawn)	-33	19%	-26%	-71*	1%	0%
CC1(C)O[C@H]2[C@@H](O1)[C@@H](C(=O)Nc1ccccc1O)O[C@@H]1OC(C)(C)O[C@@H]12	-6	-1%	13%	x	x	-2%
CN(CCCNC(=O)C1CCCN(S(=O)(=O)c2cnc[nH]2)C1)c1ccccc1 (stereo not drawn)	2	0%	8%	-8	0%	0%
COc1ccc(-c2cc(C(F)(F)F)nc(SCC(=O)N(C)Cc3ccccc3)n2)cc1	6	1%	u	x	-8%	4%
CSc1ncnc2c1ncn2CCCNC1CCN(Cc2ccccc2)CC1	-2	-10%	u	10	-3%	1%
O=C(Nc1ccc(F)cc1)C(c1cccc(F)c1)N1CCN(Cc2c(F)cccc2Cl)CC1 (stereo not drawn)	-5	-10%	u	3	x	2%
CC1CCN(CCCCOc2cccc(Br)c2)CC1	-32	u	-4%	u	4%	2%
CCOc1ccccc1NC(=O)CN1c2ccccc2S(=O)(=O)c2ccccc21	-12	13%	-18%	x	x	u
OC(c1cccc(OCc2ccccc2)c1)c1nnc(-c2ccccc2)o1 (stereo not drawn)	7	-3%	10µM*	20	3%	1%
CC(C)(CNC(=O)c1sc2cc(Cl)ccc2c1Cl)N1CCOCC1	-12	5%	10µM*	-3	31%	1%
O=C(Cc1ccc(Cl)cc1)Oc1cccc2cccnc12	-13	2.5µM*	-1%	u	22%	6%
c1ccc2c(c1)CC(N1CCCCC1)c1ccccc1N2 (stereo not drawn)	-10	-4%	-18%	-4	-9%	-1%
Cc1cc(NC(=O)C2Oc3ccccc3OC2C)no1 (stereo not drawn)	1	7%	14%	-138*	15%	x
FC(F)(F)c1cc(-c2cccs2)nc(N2CCOCC2)n1	5	20%	u	-58*	-1%	-7%
O=C(CN1CCN(c2ccccn2)CC1)Nc1ccc(OCc2ccccc2)cc1	50*	3%	0%	13	2%	-4%
Cc1nc2ccccn2c(=O)c1CCN1CCC(C(=O)c2ccc(F)cc2)CC1	-95	-17%	-2%	-112*	12%	-25%
CCOC(=O)N1CCN(CC(=O)Nc2c(C(=O)OC)[nH]c3ccc(Cl)cc23)CC1	4	-25%	u	17	-5%	u
O=C1N(Cc2cccc(Cl)c2)C[C@@H]2C[C@@H](c3cccc4ncccc34)N3CCC[C@@]123	-8	-3%	10µM*	-2	7%	x
O=C(CN1C(=O)CCc2cc(Br)ccc21)Nc1ccc(OC(F)(F)F)cc1	1	-17%	u	x	0%	0%
Cc1ccc(C)c(N2CCN(C(=O)CN3CCSc4ccc(S(=O)(=O)N(C)C)cc43)CC2)c1	-12	-3%	-28%	x	-7%	u
SMILES	D3 ag	GLP1R cytotox	GLP-1R inv ag	D3 antag	GLP1R ag	ClpP mod
CCOc1ccccc1N1CCN(Cc2cn[nH]c2-c2ccc(F)cc2)CC1	-17	-10%	u	-84*	20%	x
C1=Cc2ccccc2/C1=C\c1cc[cH-]c1.[Fe+2].c1cc[cH-]c1	x	x	x	x	x	-3%
Cc1ccc(CN2CCN(/N=C/c3cccs3)CC2)cc1	-8	11%	u	-59*	5%	-1%
CCN1c2ccccc2-c2nc(SCC(=O)NCc3ccc(C)cc3)ncc2S1(=O)=O	-8	5%	6%	x	x	4%
CC(=O)Nc1ccc2nc(-c3ccccn3)[nH]c2c1	1	4%	10%	-25	2%	11µM*
COC(=O)[C@@]1(Cc2ccc(F)cc2)[C@H]2c3cc(C(=O)N(C)C)n(Cc4nc5ccccc5[nH]4)c3C[C@H]2CN1C(=O)c1ccccc1	-66	-5%	u	-68*	5%	-28%
CC(CN1CCN(CCOCCO)CC1)CN1c2ccccc2Sc2ccc(Cl)cc21 (stereo not drawn)	-7	u	u	-117*	-3%	0%
CCn1cc(C(=O)NCCCN2CC(C)CC(C)C2)c(=O)c2cc(S(=O)(=O)N(C)C3CCCCC3)ccc21 (stereo not drawn)	-9	-15%	-28%	-15	5%	-5%
O=C(N/N=C/c1cc2c(cc1Br)OCO2)c1cc2ccccc2o1	-29	u	-17%	-107*	27%	4%
N/C(Cc1cccc2ccccc12)=N\OC(=O)c1cccs1	-3	1%	-28%	-76*	0%	1%
COc1cc(Cn2c3ccc(NC(=O)CCc4ccccc4)cc3c(=O)n2C)ccc1F	-17	u	2.2µM*	u	9%	4%
COc1ccc(Nc2c(-c3ccccn3)nc3ccc(Cl)cn23)cc1	-27	-13%	5%	x	x	0%
COc1cc(OC)cc(C(=O)Nc2ccc(-c3nc4cc(C(C)C)ccc4o3)cc2)c1	5	-1%	u	x	x	4%
N#Cc1nc(-c2cccc3ccccc23)oc1NCCN1CCOCC1	-4	12%	16%	-23	17%	6.3µM*
O=C(Nc1nc(-c2ccccc2)cs1)C1CCCO1 (stereo not drawn)	5	1%	2%	-91*	0%	0%
CCCC(C)NC(=O)c1ccc(C2SCC(=O)N2Cc2ccco2)cc1 (stereo not drawn)	2	1%	-18%	25	0%	32µM*
COc1cc(/C=N/O)ccc1OCc1ccc(C(=O)O)cc1	-1	-31%	u	28	-13%	4%
CCN(CC)CCOc1ccc(-c2nc3cc(Cl)ccc3s2)cc1	-12	x	x	x	-3%	x
COc1ccc2oc(C(=O)OCc3nnc(-c4ccccc4)o3)c(C)c2c1	11	0%	11%	-10	-1%	25µM*
